The structures appear in SMILES notation. Compounds without any hit were thinned out: in the full panel of roughly 83,000, 20% have a hit.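 Values shown are percent growth following 48 h exposure of cells in 96-well plates to a single concentration of compound; below 10 was considered active.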 Unmarked numbers belong to inactive results. Active and inactive are the calls of the source.

The subject of this assay is MDA-MB-468 breast. Description: NCI-60 one-dose screen, 48 h (100 = growth as untreated, 0 = no growth, -100 = all killed). The settings on record: 10 µM unless noted.
With `Cc1c(C(=O)CCl)c(=O)n(-c2ccccc2)n1C`, the growth is -19.1% (active).
The value for `O=c1[nH]c2c(s1)CCCC2CN1CCCCC1` (centres undefined) was 109%; that for `CN1CCN(c2ccc3nc(/N=C/c4ccc5sc(-c6ccc([N+](=O)[O-])cc6)nc5c4)sc3c2)CC1` was 109%; that for `CN1CCN(CC(=O)N2c3cccc4cccc(c34)N(C(=O)CN3CCN(C)CC3)C2c2cn(-c3ccccc3)nc2-c2cccc([N+](=O)[O-])c2)CC1` was -68.9% (active).
The value for `Cc1cccc(NC(=O)Nc2ccc(-c3ccc4c(c3)NC(=O)/C4=C\c3ccc[nH]3)cc2)c1` was -0.651% (active).
On to `C#CC(=O)/C=C/CCCCCCC#CC(=O)CCC(=O)C#CCCCCCC/C=C/C(=O)C#C`, for which the growth was -10% (active).
The value for `COc1ccc2nc(-c3ccc(-c4noc(-c5ccc(Cl)cc5)n4)cc3)[nH]c2c1` was 37.5%; that for `COC1=C(C)C(=O)N2[C@@H]1[C@H](c1ccccc1)OC21C=CC(=O)C=C1` was -20.4% (active); that for `Cn1ccnc1C(=O)/C=C/c1ccc(CC(=O)Nc2cc(C(F)(F)F)cc(C(F)(F)F)c2)cc1` was 78%.
The value for `O=C(Nc1ccc(I)cc1F)c1cc(F)ccc1O` was -3.61% (active); that for `CCOC(=O)c1c(-c2ccc(Cl)cc2)c(C#N)c(=O)n(-c2ccccc2CC)c1N` was 98.9%; that for `COc1cc(/C=C\c2cc(OC)c(OC)c(OC)c2)cc(N)c1OC` was 58.4%.
On to `C#CCOc1cc(/C=N/Nc2nc(-c3ccc(OC)cc3)cs2)ccc1O`, for which the growth is 43%.
The value for `CCCc1cccc(CCC)c1NC(=O)Nc1cc(Cl)cc(Cl)c1` was 98.8%.
